Rows were chosen to be rich in hits. Some 5.8% of all compounds tested hit in one or more screens of this group.
uPA surface inh: blocks generation of uPA at the cell surface | 0.31% of 330,000 active | cell surface uPA generation assay, qHTS | AID 540303 | Potency, µM (series often up to 38.3 µM), most hits filed as inhibitors; active = well fitted inhibition curve with a large enough effect; inconclusive = small, poorly fitted or top-dose-only effect; inactive = no such curve, though single readings can be large or run the other way; tested in mouse RAW 264.7 cells; also: nearly all actives have a fitted effect of over 55% in size
TRPV1 ag: human TRPV1 agonism; Q8NER1; activation, % at 8.33 µM; TRPV1-expressing cells, Fluo-8 calcium influx, agonist mode; 0.19% of 320,000 active; in the data active = activation above about 80%; inconclusive = between about 30% and that limit
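Fluo-8 calcium influx in TRPV1-expressing cells, kinetic read (ex 480/em 520 nm). Compound added and read 3 min for agonist activity, followed by capsaicin at EC20 final and 2 min further read for enhancement.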
VP16 counter: inhibits Gal4-VP16 luciferase reporter, ROR gamma counter-screen. Drosophila S2 Gal4-VP16 UAS-luciferase, luminescence, 20 h. Potency, µM (titrated, usually from 53.6 µM), usual class: inhibitors. 3.5% of 310,000 active. AID 2546;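 also: Gal4-VP16 expression switched on by copper sulfate through the metallothionein promoter; nearly all actives have a fitted effect of over 50% in size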
RORgamma inh: blocks mouse ROR gamma transcriptional activity. 5.4% of 310,000 active. Potency, µM (highest dose often 53.6 µM), most hits filed as inhibitors. Drosophila S2 Gal4-RORgamma UAS-luciferase reporter, 20 h; also: nearly all actives have a fitted effect of over 60% in size
Target sequence (P51450 whole entry, looked up, the tested form may be a part): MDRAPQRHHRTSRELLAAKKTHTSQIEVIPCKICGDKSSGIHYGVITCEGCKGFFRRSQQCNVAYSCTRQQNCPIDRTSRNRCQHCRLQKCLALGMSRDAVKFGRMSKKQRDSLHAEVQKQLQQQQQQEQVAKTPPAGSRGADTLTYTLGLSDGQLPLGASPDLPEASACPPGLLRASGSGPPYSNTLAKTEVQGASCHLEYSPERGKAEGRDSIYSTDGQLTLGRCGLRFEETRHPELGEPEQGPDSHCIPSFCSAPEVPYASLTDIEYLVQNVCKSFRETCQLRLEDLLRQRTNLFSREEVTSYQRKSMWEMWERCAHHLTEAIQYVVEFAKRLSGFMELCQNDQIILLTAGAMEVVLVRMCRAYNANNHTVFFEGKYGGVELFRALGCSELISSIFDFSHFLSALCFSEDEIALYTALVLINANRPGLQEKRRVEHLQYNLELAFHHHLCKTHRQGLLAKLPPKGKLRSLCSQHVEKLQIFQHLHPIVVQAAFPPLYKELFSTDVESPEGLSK
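Drosophila Schneider cells stably carrying a metallothionein-driven Gal4 DBD–ROR gamma fusion and a UAS-Photinus luciferase reporter were exposed to compound for 1 hr, then induced with copper sulfate (700 uM final) for 20 hr at ambient temperature before luminescence reading.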
TRPV1 PAM: potentiators of human vanilloid receptor 1 (TRPV1) | Q8NER1 | TRPV1-expressing cells, Fluo-8 calcium influx, capsaicin EC20 potentiation | potentiation, % at 8.33 µM | 0.02% of 320,000 active | AID 540277; in the data active = potentiation above about 80%; inconclusive = between about 30% and that limit
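Cells expressing TRPV1 were dye-loaded with Fluo-8 and read kinetically: 10 s baseline, 3 min after compound (agonist portion), then 2 min after EC20 capsaicin (allosteric enhancer portion). Calcium-bound dye fluorescence at 480/520 nm.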
Hits are given with their value; i = inactive; ? = inconclusive; nt = no result given; ! = a repeat was not active; [ ] = remark or other dose. Unless noted, calls follow the shape of the dose curve; as a rule, active = well fitted curve in the direction sought with a large enough effect; inconclusive = small, poorly fitted or top-dose-only effect, or another doubt; inactive = no such curve, though single readings can be large; an effect the other way counts as inactive or inconclusive.

SMILES | uPA surface inh | TRPV1 ag | VP16 counter | RORgamma inh | TRPV1 PAM
C/C(=N/NC(=O)c1ccc(C(C)(C)C)cc1)c1cccnc1 | i | nt | nt | nt | nt
CSCC[C@H](NC(=O)[C@H](CC(C)C)N(C)C(=O)[C@@H]1CCCN1C(=O)[C@H](Cc1ccccc1)NC(=O)[C@H](Cc1ccccc1)NC(=O)CCC(C)N)C(=O)O (stereo partly specified) | nt | nt | i | i | nt
Cc1cc(C)n(-c2nc3sc4c(c3c3nnc(SC(C)C)n23)CC(C)(C)OC4)n1 | i | nt | nt | nt | nt
Cc1ccc(C(=O)Nc2ccc3ncccc3c2)cc1 | i | ? | 11µM | 14µM | i
C#CCn1c(=NC(=O)c2ccc(S(=O)(=O)N3CCc4ccccc4C3)cc2)sc2cc(S(N)(=O)=O)ccc21 | i | i | 10µM | 11µM | i
N#C/C(=C(/O)c1cccs1)c1nnc2n1CCCCC2 | i | i | ? | 10µM | i
Cc1[nH]n2c(=O)c3c(nc2c1-c1ccc(Cl)cc1)CCC3 | i | i | ? | 2.2µM | i
COCCN(CCOC)c1nc(C)nc2c1nc(-c1ccccc1)n2CCCN(C)C | nt | nt | i | i | nt
COc1ccc(NC(=O)c2ccc(NC(=O)CN(C)CC(=O)Nc3c(C)cccc3C)cc2)cc1 | i | i | i | i | i
O=C(CSc1ncn[nH]1)NCCCc1ccccc1 | i | i | i | i | ?
Nc1ccccc1C(=O)NNC1=C(C(=O)C(F)(F)F)CCC1 | i | i | ? | 7.08µM | i
COc1cc(OC)c(/C=C2\C(=O)Nc3ccccc32)c(OC)c1 | 7.9µM | i | nt | nt | i
CS(=O)(=O)N1CCC2(CC1)CN(c1ccccc1)C2 | nt | nt | i | i | nt
CCN1C(=O)[C@@H]2[C@H](C1=O)[C@@H]1C(=O)Nc3ccccc3C(=O)N1[C@@H]2c1cccc(C)c1 | i | i | nt | nt | ?
O=C(Cn1nnc2c(cnn2-c2ccc(F)cc2)c1=O)Nc1ccccc1C(F)(F)F | i | i | i | i | i
COc1ccc(-c2nnn(CC(=O)N(Cc3ccco3)C(C(=O)NCC3CCCO3)c3ccco3)n2)cc1 (stereo unspecified) | i | i | i | i[10 µM] | i
COC(=O)c1cc(C)sc1NC(=O)CN1CCN(C(=O)C2CCCO2)CC1 (stereo unspecified) | i | i | ? | 10µM | i
Cc1[nH]nc2c1C(c1ccsc1C)C(C#N)=C(N)O2 (stereo unspecified) | i | i | i | ? | i
Cc1ccc2nc(C)c(C(=O)NN=C3CCN(C)CC3)n2c1 | i | i | i | i | i
Nc1[nH]c(N=NC(=O)c2ccc(Cl)cc2)c2ccccc12 | i | i | ? | 5.6µM | i
Cc1ccc(C2=NS(=O)(=O)N(C)C(C(=O)Nc3cc(C)n(CC(=O)N4CCCCC4)n3)=C2)cc1 | i | i | i | i | i
O=C(CN1c2ccccc2Sc2ccccc21)N/N=C/c1ccc(Cl)cc1Cl | i | i | i | i | i
O=C(O)CC(NS(=O)(=O)c1ccc2c(c1)OCCO2)c1ccccc1[N+](=O)[O-] (stereo unspecified) | i | nt | nt | nt | nt
Cn1c(=O)c2c(nc(N/N=C/c3ccc(OC(=O)c4ccco4)cc3)n2Cc2ccccc2Cl)n(C)c1=O | i | i | i | i | i
CCN1CCCC1Cn1c(-c2ccccc2)nc2c(N3CCOCC3)nc(C)nc21 (stereo unspecified) | nt | nt | i | i | nt
SMILES | uPA surface inh | TRPV1 ag | VP16 counter | RORgamma inh | TRPV1 PAM
NNC(=O)c1sc2cc(C(F)(F)F)cnc2c1-c1cccnc1 | i | i | ? | 14.1µM | i
CC(C)(C)NC(=O)C(=O)N/N=C/c1ccc(Br)cc1 | i | ? | i | i | i
CCCCNC(=S)NNC(=O)c1ccoc1C | i | i | i | 8.9µM | i
COc1ccc(C(=O)Nn2c(SCC(=O)N3CCC(C)CC3)nc3ccccc3c2=O)cc1 | nt | ? | 10µM | 10µM | i
CC(C)C1Cc2c(sc(NC(=S)NC(=O)c3ccccc3)c2C#N)CO1 (stereo unspecified) | i | i | ? | 5.6µM | i
O=C(O)C1Cc2c([nH]c3ccccc23)C(c2coc3ccccc3c2=O)N1 (stereo unspecified) | nt | nt | i | i | nt
Cc1ccc(C)c(NC(=S)NNC(=O)c2cc3c(s2)CCC(C)C3)c1 (stereo unspecified) | i | i | i | i | i
COc1ccc(OC)c(-c2csc(CCn3nc(C)cc3C)n2)c1 | i | i | i | 14µM | i
CCn1c(=S)[nH]c2scc(-c3cccs3)c2c1=O | i | i | 3.16µM | 0.708µM | i
CN(C)c1ccc(-c2nccc(NCc3cccs3)n2)cc1 | nt | nt | i | i | nt
COc1cc2c(cc1OC)C(C)N(C(=S)NC(=O)c1ccccc1)CC2 (stereo unspecified) | i | i | 2.24µM | 1.26µM | i
O=C1[C@H]2[C@H]3[C@H](O)[C@H](O)C/C(=N/OC[C@@H](O)COCc4ccco4)[C@H]3CC[C@@H]2C(=O)N1Cc1ccc2c(c1)OCO2 | nt | nt | i[10 µM] | i[10 µM] | nt
O=C(COc1ccc(Cl)cc1Cl)Nc1ccccn1 | nt | i | 2.8µM | i | i
COc1ccc(CCN2CC(C(=O)NCCN3CCOC3=O)CCC2=O)cc1 (stereo unspecified) | i | i | i | i | i
Cc1ccc(Nc2c3c(nc4ncnn24)CC(C)CC3)cc1 (stereo unspecified) | i | i | ? | 18µM | i
CCOC(=O)C1=C(C)NC(=O)NC1C(C)C (stereo unspecified) | i | nt | nt | nt | nt
Cc1ccc[n+](CC(=O)Nc2cc(C(F)(F)F)ccc2Cl)c1 | i | i | i | i | ?
O=C(N/N=C/c1ccccc1O)c1ccc2c(c1)OCO2 | i | ? | 1.78µM | 0.562µM | i
Fc1ccc(NC(=S)Nc2nccs2)cc1 | ? | i | 1µM | 0.32µM | i
Oc1ccccc1/C=N/NC(=S)NCCc1ccccc1 | i | i | 22.4µM | 7.08µM | i
CN(Cc1cn(-c2ccccc2)nc1-c1ccc2c(c1)OCO2)Cc1nccn1C | i | i | 11µM | 11µM | i
CC(=O)N1c2ccc(Cl)cc2C2C=CCC2C1c1cccc2ccccc12 (stereo unspecified) | i | i | 22µM | ? | i
COc1ccc(C2C=C(c3ccc(F)cc3)NC(=S)N2)cc1OC (stereo unspecified) | i | i | ? | 8.91µM | i
CNC(=S)N(CCc1c(C)[nH]c2ccc(C)cc12)Cc1cccs1 | ? | i | ? | 11µM | i
Cc1cc(C(=O)COC(=O)c2ccc[nH]c2=O)c(C)n1-c1ccccc1F | 2.82µM | i | ? | ? | i
SMILES | uPA surface inh | TRPV1 ag | VP16 counter | RORgamma inh | TRPV1 PAM
Cc1cc(C)n(-c2nc(NCCCO)c3c4c(sc3n2)CCCC4)n1 | i | i | 2.8µM | 1.6µM | i
Cc1cc(Cl)ccc1OCC(=O)OCC(=O)N(CC(C)C)c1c(N)n(Cc2ccccc2)c(=O)[nH]c1=O | i | i | nt | nt | ?
CCCC(=O)NC(Nc1cc(C(F)(F)F)ccc1Cl)C(Cl)(Cl)Cl (stereo unspecified) | i | i | 10µM | ? | i
CCCCNC(=S)NNC(=O)c1c(Cl)c(C)nn1C | i | i | i | 1.4µM | i
CCN1CCN(Cc2ccc(NC(=O)c3ccc(C)c(/C=C/c4cnc(Nc5cc(N6CCNCC6)nc(C)n5)cn4)c3)cc2C(F)(F)F)CC1 | ? | i | ? | ? | i
CCCCn1nnnc1NCc1ccc(C)s1 | nt | i | i | ? | i
CC(=O)Nc1nnc(-c2ccco2)o1 | i | i | i | i | i
CCOc1ccc(/C=N/n2c(C3CCCCC3)n[nH]c2=S)cc1 | i | i | ? | 4µM | i
O=C(NNC(=S)Nc1ccccc1Cl)C1CC1 | i | i | ? | 11µM | i
CC1CN(S(=O)(=O)c2cccc(C(=O)OC/C(O)=C(\C#N)c3nc4ccccc4[nH]3)c2)CC(C)O1 (stereo unspecified) | i | i | ? | 11.2µM | i
COc1ccc(CNc2ccc([N+](=O)[O-])cc2C)cc1 | i | i | i | i | i
CCOC(=O)c1c(NC(=S)Nc2ccccc2)sc2c1CCN(CCc1ccccc1)C2 | nt | i | i | i | i
